# Screening results from PubChem.
# VACV mCherry inh: vaccinia inhibition (mCherry reporter); Vaccinia virus mCherry reporter infection, fluorescence; Potency, µM (series often up to 36.5 µM), without a hit: at the top dose activity change, negative = inhibition, actives largely listed as inhibitors; 310,000 tested, 0.63% active; calls by dose curve; tested in A549 cells; further: nearly all actives have a fitted effect of over 35% in size
# LASV entry inh: inhibitors of Lassa virus binding or cell entry; Lassa virus pseudotype entry inhibition, cell reporter; Potency, µM (top dose mostly 37.9 µM), for inactives: at the top dose activity change, negative = inhibition, actives largely listed as inhibitors; 300,000 tested, 1.2% active; AID 540256; calls by dose curve; tested in HEK293 cells; further: nearly all actives have a fitted effect of over 50% in size
# FMDV antiviral: blocks foot and mouth disease virus. Potency, µM (top dose mostly 57.9 µM), for inactives: at the top dose activity change, negative = inhibition, most hits filed as inhibitors. 410,000 tested, 1.2% active. FMDV antiviral cell-based qHTS; calls by dose curve; tested in HEK293T cells; further: read-out not given here; nearly all actives have a fitted effect of over 45% in size
# Vaccinia Venus: inhibitors of vaccinia virus (Venus reporter). Potency, µM (highest dose often 36.5 µM), for the others: at the top dose activity change, negative = inhibition, actives largely listed as inhibitors. 330,000 tested, 0.46% active. Vaccinia virus Venus reporter expression, fluorescence; calls by dose curve; tested in A549 cells; further: nearly all actives have a fitted effect of over 30% in size
# MARV entry inh: blocks Marburg virus binding to or entry into cells; Marburg virus pseudotyped entry inhibition, cell reporter; Potency, µM (doses to about 37.8 µM), inactives show at the highest dose activity change, negative = inhibition, hits mostly inhibitors; 300,000 tested, 1.8% active; calls by dose curve; tested in HEK293 cells
# Starred values were filed as active, the others as inactive; i = inactive; ? = inconclusive; / = not tested or not shown; [ ] = dose if it differs, or a comment. This is a sample that favours compounds with a hit; in the whole collection about 3.2% have one here. On the % scale 0 is the no-effect control and ±100 the full control effect; potency means the concentration at half of the fitted maximal effect.
SMILES,VACV mCherry inh,LASV entry inh,FMDV antiviral,Vaccinia Venus,MARV entry inh
O=C(O)C#CC(=O)O,i,/,/,-13%,/
CCOc1ccc(NC(=O)CCN2C(=S)NC(C)(C)CC2C)cc1 (stereo not given),-14%,-12%,18%,5%,1%
COc1ccc(C[C@@H]2C(=O)N[C@H](C)C(=O)N(C)[C@@H]3Cc4ccc(cc4)Oc4cc(ccc4O)C[C@H](C(=O)N[C@@H](C)C(=O)N[C@H](C)C(=O)N2C)N(C)C3=O)cc1,158µM*,/,/,0.28µM*,/
CCN(CC)S(=O)(=O)c1ccc(C(=O)NCCSc2c(-c3ccc(C)cc3)[nH]c3ccccc23)cc1,-13%,?,-19%,-15%,?
CCOc1cccc(C2c3[nH]c4ccccc4c3CCN2C(=O)CCc2ccccc2)c1 (stereo not given),-2%,?,-25%,-9%,/
Cc1nc2cc(NC(=O)c3ccc(S(=O)(=O)N(C)c4ccccc4)cc3)ccc2o1,-4%,-18%,22µM*,-10%,?
Cc1ccc(Cc2c(C)nc3nc(SCC(=O)NCCCN4CCOCC4)nn3c2C)cc1,i,-7%[46.1 µM],-10%,9%,8.9µM*
CCOc1ccccc1N1CC(C(=O)N(C)Cc2cccnc2)CC1=O (stereo not given),i,25%[46.1 µM],-12%,-1%,17%[46.1 µM]
CCC1C(=O)NCCN1Cc1ccc2c(c1)CN(Cc1cccc(OC)c1OC)CCO2 (stereo not given),-5%,/,3%,-5%,/
COc1cc(=O)n2c(c1C(=O)NCc1ccc3c(c1)OCO3)CCN(C(=O)c1ccc(C)cc1)CC2,i,/,10%,0%,/
Cc1ccc2cc(C(c3nnnn3Cc3ccccc3)N3CCc4ccccc43)c(=O)[nH]c2c1 (stereo not given),/,?,23%,/,?
c1ccc(N2CCN(c3ncnc4c3oc3ccccc34)CC2)cc1,i,7%,35µM*,-7%,?
O=[N+]([O-])c1ccc(-[n+]2ccc3ccccc3c2)c([N+](=O)[O-])c1,10µM*,/,28µM*,?,/
Cc1nnnn1/C(=C\c1ccccc1)C(=O)OCC(=O)Nc1ccc(Cl)cc1F,-23%,20µM*,28µM*,?,?
CN(C)S(=O)(=O)Oc1cccc(C(=O)Nc2ccccc2Cl)c1,/,-11%,-8%,/,31%
O=C(NC(=O)c1ccccc1)Nc1ccccc1,0%,?,-44%,-5%,2.8µM*
NC1(C(=O)O)CCCc2ccc(N(CCCl)CCCl)cc21 (stereo not given),-17%,?,-3%,3%,10µM*
OC[C@H]1O[C@H](c2ccccc2)C=C[C@H]1O,/,/,/,/,-8%[14.2 µM]
CN(C)c1ccc(C=C2C=Cc3ccccc32)cc1,i,6.3µM*,-1%,-17%,-25%
COc1ccc(C(=O)Oc2ccc(F)cc2C(=O)/C=C/c2ccc(OC)c(OC)c2)cc1,i,?,40µM*,-14%,-14%
CC(C)Cc1nc(N2CCN(C(=O)c3ccccc3)CC2)c(C#N)c2c1CCC2,/,6.5µM*,?,/,?
CC(=O)Nc1ccccc1OCC(=O)NC(C)c1ccccc1 (stereo not given),/,-3%,3%,/,0%
OCCCNCc1cc2ccc(F)cc2nc1N1CCN(c2cccc(Cl)c2)CC1,?,/,0%,-16%,/
COC(=O)c1ccccc1NC(=O)c1cc(-c2ccc(Cl)cc2)on1,-12%,-18%[46.1 µM],2%,-3%,-2%[46.1 µM]
COc1ccc(CCN(C)CC(O)COC(c2ccc(F)cc2)c2ccc(F)cc2)cc1OC (stereo not given),i,?,-11%,-27%,5.6µM*
SMILES,VACV mCherry inh,LASV entry inh,FMDV antiviral,Vaccinia Venus,MARV entry inh
c1ccc(-c2cccc(-c3ccccn3)n2)nc1,/,2.1µM*,10%,/,2.1µM*
COc1ccc(C[C@H]2CN3C(=NC[C@H]3Cc3ccccc3)N2CCNC(=O)CCC2CCCCC2)cc1,11µM*,/,-22%,?,/
CCc1nc(Nc2ccc(N3CCN(C(C)=O)CC3)cc2)c2oc3ccccc3c2n1,-29%,?,?,-24%,?
Cc1cc(C(=O)COC(=O)c2ccc(O)cc2O)c(C)n1-c1ccc(OC(F)F)cc1,-8%,?,?,-22%,7.9µM*
CCOc1ccc(C(C)=O)cc1CN1C(=O)NC2(CCCCCC2)C1=O,-1%,9%[46.1 µM],3%,0%,?
CCOC(=O)C1=CCC(c2ccc(C#N)cc2)N(S(=O)(=O)c2ccc(C)cc2)C1 (stereo not given),6%,/,-17%,-2%,/
CSc1ccccc1C(=O)NCCOc1cccc(C)c1,-2%,?,?,-4%,?
CN1CCN(C(=O)N2c3ccccc3C=Cc3ccccc32)CC1,-1%,?,22%,-16%,10µM*
Cc1ccc(C(=O)NCCSC(C)(C)C)cc1,/,10µM*,-21%,-19%,8.9µM*
O=C1C(Cc2cccc([N+](=O)[O-])c2)SC(=Nc2ccccc2)N1c1ccccc1 (stereo not given),-17%,-4%,-10%,-6%,?
Cc1ccc(NC(=O)COC(=O)c2ccccc2OCC(=O)N(C)C)cc1,-4%,/,/,-11%,/
O=C(NCc1ccc2c3c(cccc13)C(=O)N2)c1cccs1,/,/,-10%,/,/
O=C(CSc1nnc(-c2cc(-c3cccs3)nc3ccccc23)o1)NC1CCCCC1,/,-4%,-16%,?,-13%
CCN(CC)c1ccc2nc3ccc(N)cc3[n+](-c3ccccc3)c2c1,i,8.9µM*,?,i,?
CC[C@@H](C(=O)[C@@H](C)[C@@H](O)[C@H](C)[C@@H]1O[C@@H]([C@@H](CC)C(=O)O)CC[C@@H]1C)[C@H]1O[C@]2(C=C[C@@H](O)[C@]3(CC[C@@](C)([C@H]4CC[C@](O)(CC)[C@H](C)O4)O3)O2)[C@H](C)C[C@@H]1C,2.5µM*,/,?,11µM*,/
CC1(C)Cc2c(C#N)c(N3CCN(C(=O)c4ccco4)CC3)nc(Cc3ccccc3)c2CO1,i,-30%,40µM*,-13%,?
CCCCCCCCCCOC(=O)Cn1c(COc2ccccc2OC)[n+](C)c2ccccc21,?,?,?,14µM*,2.5µM*
O=C(CN1CCOCCOCCOCC1)Nc1ccccc1,i,11%,/,-4%,5%
CN1C/C(=C/c2cccnc2)C(=O)/C(=C/c2cccnc2)C1,?,?,3.2µM*,?,1.8µM*
Cc1ccc(C(=O)NCCSc2ccccc2)cc1S(=O)(=O)Nc1ccccc1,/,?,-6%,/,23µM*
Cc1cc(C(=O)CN2C(=O)c3ccccc3S2(=O)=O)c(C)n1CC1CCCO1 (stereo not given),-6%,0.46µM*,0.28µM*,-6%,0.58µM*
CC(C)COC(=O)N1CCCCC1c1cc(C(=O)NCc2cccnc2)no1 (stereo not given),i,/,-15%,-4%,/
c1ccc(CCc2cccnc2)cc1,-11%,-1%,5%,-8%,9%
Cc1cc([N+](=O)[O-])nn1Cc1ccc(C(=O)N/N=C/c2ccc(F)cc2)cc1,-30%,-1%,-12%,-25%,?
